Test results reported in the supplement of paper PMC7380943.
± gives the standard deviation of the averaged measurements.

Key:
[1] = tested on: CLZ3 (HCA2 human fibroblast dual HR-NHEJ reporter); test: NHEJ repair efficiency (GFP+ cells) relative to control (log10 fold); higher = more non-homologous end joining; conditions: 5 µM; doxycycline 0.5 ug/mL
[2] = tested on: CLZ3 (HCA2 human fibroblast dual HR-NHEJ reporter); test: HR repair efficiency (tdTomato+ cells) relative to control (log10 fold); higher = more homologous recombination; conditions: 5 µM; doxycycline 0.5 ug/mL
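For HR repair efficiency (tdTomato+ cells) relative to control in this document: compound given one day before doxycycline, which switches on I-SceI endonuclease expression to create double-strand breaks within the integrated reporter.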
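For NHEJ repair efficiency (GFP+ cells) relative to control in this document: compound given one day ahead of doxycycline, which switches on I-SceI endonuclease to cut the chromosomally integrated reporter and create DSBs.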

O=C(/C=C/c1ccc(O[C@@H]2O[C@H](CO)[C@@H](O)[C@H](O)[C@H]2O)cc1)c1ccc(O)cc1O [Isoliquiritin]
NHEJ repair efficiency (log10) [1]: -0.0606 | HR repair efficiency (log10) [2]: -0.0597

COc1cc2c(=O)c(-c3ccc(O)cc3)coc2cc1O [Glycitein]
NHEJ repair efficiency (log10) [1]: 0.0336 | HR repair efficiency (log10) [2]: 0.1

COc1cc(/C=C/c2ccc(O)cc2)cc(OC)c1 [Pterostilbene]
NHEJ repair efficiency (log10) [1]: 0.127 | HR repair efficiency (log10) [2]: 0.242

COc1ccc(/C=C/c2cc(O)cc(O[C@@H]3O[C@H](CO)[C@@H](O)[C@H](O)[C@H]3O)c2)cc1O [Rhapontin]
NHEJ repair efficiency (log10) [1]: 0.134 | HR repair efficiency (log10) [2]: 0.0931

O=C(O)CC(O)(CC(=O)O)C(=O)O [Citric Acid]
NHEJ repair efficiency (log10) [1]: -0.0431 | HR repair efficiency (log10) [2]: -0.109

O=c1c(O[C@@H]2O[C@H](CO)[C@@H](O)[C@H](O)[C@H]2O)c(-c2ccc(O)c(O)c2)oc2cc(O)cc(O)c12 [Isoquercitrin]
NHEJ repair efficiency (log10) [1]: -0.0426 | HR repair efficiency (log10) [2]: 0.0777

CC(C)=CCc1c(-c2ccc(O)cc2O)oc2c3c(cc(O)c2c1=O)OC(C)(C)C=C3 [Morusin]
NHEJ repair efficiency (log10) [1]: 0.0648 | HR repair efficiency (log10) [2]: -0.298

COc1ccc(CCO[C@@H]2O[C@H](CO[C@@H]3OC[C@H](O)[C@H](O)[C@H]3O)[C@@H](OC(=O)/C=C/c3ccc(O)c(OC)c3)[C@H](O[C@@H]3O[C@@H](C)[C@@H](O)[C@@H](O)[C@H]3O)[C@H]2O)cc1O [Angoroside C]
NHEJ repair efficiency (log10) [1]: 0.0985 | HR repair efficiency (log10) [2]: 0.3

COC(=O)C1=CO[C@@H](O[C@@H]2O[C@H](CO)[C@@H](O)[C@H](O)[C@H]2O)[C@H]2[C@@H]1C(=O)C[C@@H]2C [Verbenalin]
NHEJ repair efficiency (log10) [1]: 0.0793 | HR repair efficiency (log10) [2]: 0.178

COC(=O)C1=CO[C@@H](O[C@@H]2O[C@H](CO)[C@@H](O)[C@H](O)[C@H]2O)[C@@H]2[C@@H](C)[C@@H](O)C[C@H]12 [Loganin]
NHEJ repair efficiency (log10) [1]: 0.226 | HR repair efficiency (log10) [2]: 0.191

O=C1/C(=C2\Nc3ccccc3C2=O)Nc2ccccc21 [Indigo]
NHEJ repair efficiency (log10) [1]: -0.108 | HR repair efficiency (log10) [2]: -0.0903

CC1CCC(C(C)C)C(O)C1 (racemic) [dl-Menthol]
NHEJ repair efficiency (log10) [1]: 0.0823 | HR repair efficiency (log10) [2]: 0.0753

COc1cc(OC)c2ccc(=O)oc2c1 [5,7-Dimethoxycoumarin]
NHEJ repair efficiency (log10) [1]: 0.0653 | HR repair efficiency (log10) [2]: 0.0758

COc1cc2c(cc1OC)[C@@H]1Cc3ccc(OC)c(OC)c3CN1CC2 [Tetrahydropalmatine]
NHEJ repair efficiency (log10) [1]: -0.0787 | HR repair efficiency (log10) [2]: 0.0375

O=c1cc(-c2ccc(O)cc2)oc2c([C@@H]3O[C@H](CO)[C@@H](O)[C@H](O)[C@H]3O)c(O)cc(O)c12 [Vitexin]
NHEJ repair efficiency (log10) [1]: 0.172 | HR repair efficiency (log10) [2]: 0.126

COc1cc(-c2oc3cc(O)cc(O)c3c(=O)c2O[C@@H]2O[C@H](CO[C@H]3O[C@H](C)[C@@H](O)[C@H](O)[C@@H]3O)[C@@H](O)[C@H](O)[C@H]2O)ccc1O [Narcissoside; Isorhamnetin-3-O-β-D-rutinoside]
NHEJ repair efficiency (log10) [1]: 0.0544 | HR repair efficiency (log10) [2]: -0.0269

COc1cc(O)c2c(=O)c(-c3ccc(O)cc3)coc2c1 [Prunusetin]
NHEJ repair efficiency (log10) [1]: -0.0809 | HR repair efficiency (log10) [2]: -0.16

Oc1ccc(/C=C/c2cc(O)cc(O)c2)cc1 [Resveratrol]
NHEJ repair efficiency (log10) [1]: -0.0132 | HR repair efficiency (log10) [2]: 0.0336

COc1ccc(-c2cc(=O)c3c(O)cc(O)c(-c4cc(-c5cc(=O)c6c(O)cc(OC)cc6o5)ccc4OC)c3o2)cc1 [Sciadopitysin]
NHEJ repair efficiency (log10) [1]: 0.0652 | HR repair efficiency (log10) [2]: 0.234

C[C@@H]1O[C@@H](O[C@H]2[C@H](OC(=O)[C@]34CCC(C)(C)C[C@H]3C3=CC[C@@H]5[C@@]6(C)C[C@H](O)[C@H](O[C@@H]7O[C@H](CO)[C@@H](O)[C@H](O)[C@H]7O)C(CO)(CO)[C@@H]6CC[C@@]5(C)[C@]3(C)C[C@H]4O)OC[C@H](O)[C@@H]2O)[C@H](O)[C@H](O)[C@H]1O[C@@H]1OC[C@@H](O)[C@H](O[C@@H]2OC[C@](O)(CO)[C@H]2O)[C@H]1O [Platycodin D]
NHEJ repair efficiency (log10) [1]: -0.142 | HR repair efficiency (log10) [2]: -0.287

Cc1cc(O)c2c(c1)C(=O)c1cc(O)cc(O)c1C2=O [Emodin]
NHEJ repair efficiency (log10) [1]: -0.0237 | HR repair efficiency (log10) [2]: 0.049

C[C@@]12C[C@H](c3ccoc3)O[C@@]13C[C@H](OC3=O)[C@H]1[C@H]2C[C@@H]2C[C@H]1C(=O)O2 [Diosbulbin B]
NHEJ repair efficiency (log10) [1]: -0.0688 | HR repair efficiency (log10) [2]: 0.0545

COc1ccc(-c2cc(=O)c3c(O)c(OC)c(O)c(OC)c3o2)cc1 [Nevadensin]
NHEJ repair efficiency (log10) [1]: -0.111 | HR repair efficiency (log10) [2]: 0.0179

COc1ccc2[nH]cc(CCNC(C)=O)c2c1 [Melatonin]
NHEJ repair efficiency (log10) [1]: 0.0863 | HR repair efficiency (log10) [2]: 0.227

C[C@H](CCC(=O)O)[C@H]1CC[C@H]2[C@@H]3CC[C@@H]4C[C@H](O)CC[C@]4(C)[C@H]3C[C@H](O)[C@]12C [Deoxycholic acid]
NHEJ repair efficiency (log10) [1]: -0.0363 | HR repair efficiency (log10) [2]: 0.0026

O=C1OC2(c3ccccc3Oc3ccccc32)c2ccccc21 [Fluoran]
NHEJ repair efficiency (log10) [1]: 0.0054 | HR repair efficiency (log10) [2]: 0.0374

C=C(C)[C@@H]1CC[C@]2(C)[C@H](CC=C3[C@@H]4[C@@H](C)[C@H](C)CC[C@]4(C)CC[C@]32C)[C@@]1(C)CCC(=O)O [Roburic acid]
NHEJ repair efficiency (log10) [1]: 0.15 | HR repair efficiency (log10) [2]: 0.128

COC(=O)C1=CO[C@@H](O[C@@H]2O[C@H](CO[C@@H]3O[C@H](CO)[C@@H](O)[C@H](O)[C@H]3O)[C@@H](O)[C@H](O)[C@H]2O)[C@@H]2C(CO)=CC[C@H]12 [Genipin 1-Gentiobioside]
NHEJ repair efficiency (log10) [1]: 0.0417 | HR repair efficiency (log10) [2]: 0.0278

O=Cc1ccc(O[C@@H]2O[C@H](CO)[C@@H](O)[C@@H](O)[C@H]2O)cc1 [Helicide]
NHEJ repair efficiency (log10) [1]: 0.119 ± 0.097 | HR repair efficiency (log10) [2]: 0.0668 ± 0.075

O=C(/C=C/c1ccc(O)cc1)C1=C(O)C(O)([C@@H]2O[C@H](CO)[C@@H](O)[C@H](O)[C@H]2O)C(O)=C([C@@H]2O[C@H](CO)[C@@H](O)[C@H](O)[C@H]2O)C1=O (stereo partly specified) [Hydroxysafflor yellow A]
NHEJ repair efficiency (log10) [1]: 0.0258 | HR repair efficiency (log10) [2]: 0.0597

C[C@@H]1O[C@@H](O[C@@H]2[C@H](O)[C@@H](O)[C@H](O[C@H]3CC[C@@]4(C)C(CC[C@]5(C)C4C=C[C@]46OC[C@@]7(CCC(C)(C)CC74)[C@@H](O)C[C@]65C)C3(C)C)O[C@@H]2CO[C@@H]2O[C@H](CO)[C@@H](O)[C@H](O)[C@H]2O)[C@H](O)[C@H](O)[C@H]1O (stereo partly specified) [Saikosaponin c]
NHEJ repair efficiency (log10) [1]: -0.0431 | HR repair efficiency (log10) [2]: -0.104

O=C(C=Cc1ccc(O)c(O)c1)O[C@@H]1C[C@@](O)(C(=O)O)C[C@@H](O)[C@@H]1O [5-Caffeoylquinic Acid]
NHEJ repair efficiency (log10) [1]: -0.0761 | HR repair efficiency (log10) [2]: -0.0365

Cn1cnc2c1c(=O)[nH]c(=O)n2C [Theobromine]
NHEJ repair efficiency (log10) [1]: -0.0855 | HR repair efficiency (log10) [2]: 0.141

C=CC(C)(C)c1cc(/C=C/C(=O)c2ccc(O)cc2)c(OC)cc1O [Licochalcone A]
NHEJ repair efficiency (log10) [1]: -0.106 | HR repair efficiency (log10) [2]: 0.0473

NCCCC(=O)O [γ-Aminobutyric Acid]
NHEJ repair efficiency (log10) [1]: -0.0944 | HR repair efficiency (log10) [2]: 0.0562

OC[C@H]1O[C@@H](Oc2cc(O)cc(/C=C/c3ccc(O)cc3)c2)[C@H](O)[C@@H](O)[C@@H]1O [Polydatin]
NHEJ repair efficiency (log10) [1]: 0.036 | HR repair efficiency (log10) [2]: 0.288

CC1(C)CC[C@]2(C(=O)O[C@@H]3O[C@H](CO)[C@@H](O)[C@H](O)[C@H]3O)CC[C@]3(C)C(=CC[C@@H]4[C@@]5(C)CC[C@H](O[C@@H]6O[C@H](C(=O)O)[C@@H](O)[C@H](O)[C@H]6O[C@@H]6O[C@H](CO)[C@@H](O)[C@H](O)[C@H]6O)C(C)(C)[C@@H]5CC[C@]43C)[C@@H]2C1 [Ginsenoside Ro]
NHEJ repair efficiency (log10) [1]: 0.13 | HR repair efficiency (log10) [2]: 0.3

COc1ccc(-c2oc3cc(OC)c(OC)c(O)c3c(=O)c2OC)cc1O [Vitexicarpin]
NHEJ repair efficiency (log10) [1]: -0.0426 | HR repair efficiency (log10) [2]: -0.203

CC(C)=C1C/C=C(\C)CC/C=C(\C)CC1=O [Germacrone]
NHEJ repair efficiency (log10) [1]: 0.0003 | HR repair efficiency (log10) [2]: -0.103

C[C@H](CCC(=O)O)[C@H]1CC[C@H]2[C@@H]3C[C@H](O)[C@@H]4C[C@H](O)CC[C@]4(C)[C@H]3CC[C@]12C [Hyodesoxycholic acid]
NHEJ repair efficiency (log10) [1]: -0.299 | HR repair efficiency (log10) [2]: -0.322

CCCCCCCC/C=C\CCCCCCCC(=O)OCC(COC(=O)CCCCCCC/C=C\CCCCCCCC)OC(=O)CCCCCCC/C=C\CCCCCCCC [Glycerol Trioleate]
NHEJ repair efficiency (log10) [1]: -0.000616 | HR repair efficiency (log10) [2]: 0.0182

COc1ccc(-c2cc(=O)c3c(O)cc(O)cc3o2)cc1 [Acacetin]
NHEJ repair efficiency (log10) [1]: -0.203 | HR repair efficiency (log10) [2]: 0.0794

C[C@@H]1O[C@@H](O[C@H]2[C@H](Oc3cc(O)c(C(=O)CCc4ccc(O)cc4)c(O)c3)O[C@H](CO)[C@@H](O)[C@@H]2O)[C@H](O)[C@H](O)[C@H]1O
NHEJ repair efficiency (log10) [1]: -0.0363 | HR repair efficiency (log10) [2]: -0.0118

C=C1CC[C@H]2C(=C)CC[C@H]3C(=C)C(=O)O[C@@H]3[C@@H]12 [Dehydrocostus Lactone]
NHEJ repair efficiency (log10) [1]: -0.02 | HR repair efficiency (log10) [2]: 0.03

CCCCCCC[C@H](O)CC(=O)CCc1ccc(O)c(OC)c1 [8-Gingerol]
NHEJ repair efficiency (log10) [1]: 0.00172 | HR repair efficiency (log10) [2]: 0.0341

O=C(/C=C/c1ccc(O)c2oc(-c3ccc(O)c(O)c3)cc12)O[C@H](Cc1ccc(O)c(O)c1)C(=O)O [Salvianolic Acid C]
NHEJ repair efficiency (log10) [1]: -0.0345 | HR repair efficiency (log10) [2]: -0.0113

CC(C)(O)[C@H](O)COc1c2ccoc2cc2oc(=O)ccc12 [Oxypeucedanin Hydrate]
NHEJ repair efficiency (log10) [1]: -0.0248 | HR repair efficiency (log10) [2]: 0.00711

C/C=C/c1cc(OC)c2c(c1)C(C)C(c1ccc(O)c(OC)c1)O2 (stereo unspecified) [Dehydrodiisoeugenol]
NHEJ repair efficiency (log10) [1]: -0.00267 | HR repair efficiency (log10) [2]: -0.0825

C[C@H](CCC(=O)O)[C@H]1CC[C@H]2[C@@H]3[C@H](O)C[C@@H]4C[C@H](O)CC[C@]4(C)[C@H]3C[C@H](O)[C@]12C [Cholic acid]
NHEJ repair efficiency (log10) [1]: -0.0347 | HR repair efficiency (log10) [2]: -0.0733

C=C1CCC[C@]2(C)C=C3OC(=O)C(C)=C3C[C@@H]12 [Atractylenolide I]
NHEJ repair efficiency (log10) [1]: 0.0524 | HR repair efficiency (log10) [2]: 0.0435

Oc1cc(O)c2c(c1)OC(c1ccc(O)c(O)c1)C(O)C2 (single isomer, unassigned; (+)) [(+)-Catechin]
NHEJ repair efficiency (log10) [1]: 0.0406 | HR repair efficiency (log10) [2]: -0.0449

O=C(C=Cc1ccc(O)c(O)c1)O[C@H]1[C@H](O)C[C@](O)(C(=O)O)C[C@H]1OC(=O)C=Cc1ccc(O)c(O)c1 [Isochlorogenic acid C]
NHEJ repair efficiency (log10) [1]: 0.118 | HR repair efficiency (log10) [2]: 0.0227

O=C1c2cccc(O)c2C(=O)c2c(O)cccc21 [1,8-Dihydroxyanthraquinone]
NHEJ repair efficiency (log10) [1]: -0.286 | HR repair efficiency (log10) [2]: -0.106
